Data on 8 sequences can be found in paper PMC7862700, “An all-to-all approach to the identification of sequence-specific readers for epigenetic DNA modifications on cytosine”.

Common to all, as to assay: DAPPL (digital affinity profiling via proximity ligation, sequencing); 10 mM Tris-HCl pH 7.5, 50 mM NaCl, 1 mM DTT, 4% glycerol, room temperature, 30 min; GST-TFs on glutathione beads, 16-mer random dsDNA library, 0.1% formaldehyde crosslink after washing; high values mean tight binding
Conditions in all cases: protein: recombinant; tags: N-terminal GST; dsDNA, one strand shown

One test has as its target T1, ERF (Homo sapiens, UniProt P50548 1-548).
T1 sequence: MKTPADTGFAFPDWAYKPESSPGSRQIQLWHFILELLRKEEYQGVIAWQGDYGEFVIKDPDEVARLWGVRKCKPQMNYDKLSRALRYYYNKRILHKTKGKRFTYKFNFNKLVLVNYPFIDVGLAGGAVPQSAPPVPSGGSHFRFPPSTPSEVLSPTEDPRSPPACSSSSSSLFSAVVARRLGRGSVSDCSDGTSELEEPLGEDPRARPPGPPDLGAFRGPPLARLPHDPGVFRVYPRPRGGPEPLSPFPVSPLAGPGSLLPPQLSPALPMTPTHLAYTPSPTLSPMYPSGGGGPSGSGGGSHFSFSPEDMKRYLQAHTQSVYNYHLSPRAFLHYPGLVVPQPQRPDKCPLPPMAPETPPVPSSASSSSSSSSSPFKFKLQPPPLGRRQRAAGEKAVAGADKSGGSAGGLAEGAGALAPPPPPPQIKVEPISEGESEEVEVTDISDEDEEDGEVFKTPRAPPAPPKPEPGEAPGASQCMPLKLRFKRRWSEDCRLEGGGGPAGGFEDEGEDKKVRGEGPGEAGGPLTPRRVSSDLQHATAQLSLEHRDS
Summed up: (§1)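 Pools were built from human transcription factors expressed in yeast as GST fusions, captured on glutathione beads and DNA-barcoded, along with a tag-only sample. Incubation with 200 nmole of a 16-mer random double-stranded DNA library lasted 30 min at room temperature in Tris/NaCl/DTT/glycerol buffer, and was followed by washing, 0.1% formaldehyde crosslinking, proximity ligation, PCR amplification and Illumina NextSeq500 sequencing. Binding signal is the quotient of each hexamer's read frequency for a factor and its frequency for the tag-only sample.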

In a further test the target is T2, ETV3L (Homo sapiens, UniProt Q6ZN32 1-361).
T2 sequence: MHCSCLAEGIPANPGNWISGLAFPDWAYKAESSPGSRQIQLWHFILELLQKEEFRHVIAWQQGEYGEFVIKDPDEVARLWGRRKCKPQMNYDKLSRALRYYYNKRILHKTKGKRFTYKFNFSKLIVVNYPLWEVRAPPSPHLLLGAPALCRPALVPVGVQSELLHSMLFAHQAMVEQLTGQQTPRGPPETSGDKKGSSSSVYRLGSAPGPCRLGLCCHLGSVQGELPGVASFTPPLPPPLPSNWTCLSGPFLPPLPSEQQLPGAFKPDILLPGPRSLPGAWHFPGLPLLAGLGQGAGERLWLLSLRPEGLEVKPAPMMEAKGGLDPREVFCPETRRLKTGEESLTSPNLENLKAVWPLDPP
Summed up:
as §1

The target of another test is T3, ETS2 (Homo sapiens, UniProt P15036 1-469).
T3 sequence: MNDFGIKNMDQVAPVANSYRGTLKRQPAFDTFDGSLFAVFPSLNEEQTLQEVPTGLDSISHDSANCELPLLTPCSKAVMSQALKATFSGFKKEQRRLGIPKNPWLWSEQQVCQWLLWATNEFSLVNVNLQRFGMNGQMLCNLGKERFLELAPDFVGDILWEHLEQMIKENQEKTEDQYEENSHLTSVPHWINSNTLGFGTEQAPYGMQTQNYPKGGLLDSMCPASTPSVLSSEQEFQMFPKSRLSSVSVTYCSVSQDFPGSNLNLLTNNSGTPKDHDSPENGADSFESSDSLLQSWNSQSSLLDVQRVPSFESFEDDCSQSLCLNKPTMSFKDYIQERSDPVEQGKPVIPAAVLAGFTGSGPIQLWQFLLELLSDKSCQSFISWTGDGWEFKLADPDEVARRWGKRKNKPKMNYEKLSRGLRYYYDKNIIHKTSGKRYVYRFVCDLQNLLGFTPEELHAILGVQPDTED
The procedure, abridged: as §1

A further test has as its target T4, SPDEF (Homo sapiens, UniProt O95238 1-335).
T4 sequence: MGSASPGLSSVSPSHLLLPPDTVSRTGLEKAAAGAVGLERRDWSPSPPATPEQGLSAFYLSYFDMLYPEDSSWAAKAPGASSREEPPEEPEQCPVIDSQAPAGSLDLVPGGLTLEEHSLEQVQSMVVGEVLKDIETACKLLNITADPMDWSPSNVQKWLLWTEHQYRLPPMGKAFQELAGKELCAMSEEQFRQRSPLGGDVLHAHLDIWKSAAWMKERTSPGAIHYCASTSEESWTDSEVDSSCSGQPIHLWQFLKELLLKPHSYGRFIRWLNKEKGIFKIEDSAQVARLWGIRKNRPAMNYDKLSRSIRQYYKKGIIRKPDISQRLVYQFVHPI
The procedure, abridged: as §1

The target in the next test is T5, ETV7 (Homo sapiens, UniProt Q9Y603 1-341).
T5 sequence: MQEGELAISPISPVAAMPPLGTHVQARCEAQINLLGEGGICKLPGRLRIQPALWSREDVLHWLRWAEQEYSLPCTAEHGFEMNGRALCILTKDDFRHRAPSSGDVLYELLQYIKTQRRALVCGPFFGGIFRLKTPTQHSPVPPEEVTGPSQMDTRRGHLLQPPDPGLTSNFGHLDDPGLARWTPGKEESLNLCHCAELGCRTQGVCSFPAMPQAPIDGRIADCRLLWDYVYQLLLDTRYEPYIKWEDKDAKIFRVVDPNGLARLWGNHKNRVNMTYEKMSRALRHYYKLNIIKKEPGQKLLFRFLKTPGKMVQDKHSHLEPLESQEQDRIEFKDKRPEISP
The procedure, abridged: as §1

In the next test the target is T6, ELF5 (Homo sapiens, UniProt Q9UKW6-2 1-255).
T6 sequence: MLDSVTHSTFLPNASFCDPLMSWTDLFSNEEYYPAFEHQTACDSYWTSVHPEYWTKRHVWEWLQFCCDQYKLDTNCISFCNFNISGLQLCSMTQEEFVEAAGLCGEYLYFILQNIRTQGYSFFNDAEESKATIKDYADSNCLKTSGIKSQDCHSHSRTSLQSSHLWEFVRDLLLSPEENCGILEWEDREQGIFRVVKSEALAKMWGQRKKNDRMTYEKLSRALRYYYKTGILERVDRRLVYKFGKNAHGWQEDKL
Summed up:
as §1

For another test, the target named is T7, ETV3 (Homo sapiens, UniProt P41162-2 1-143).
T7 sequence: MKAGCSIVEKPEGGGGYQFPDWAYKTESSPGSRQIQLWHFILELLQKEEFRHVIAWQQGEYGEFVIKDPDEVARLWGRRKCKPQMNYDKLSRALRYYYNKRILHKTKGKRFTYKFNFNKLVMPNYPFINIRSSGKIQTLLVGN
Summed up: as §1

The target in another test is ETV6 (Homo sapiens, UniProt P41212 1-452). Summed up: as §1
ETV6, sequence (P41212 whole entry): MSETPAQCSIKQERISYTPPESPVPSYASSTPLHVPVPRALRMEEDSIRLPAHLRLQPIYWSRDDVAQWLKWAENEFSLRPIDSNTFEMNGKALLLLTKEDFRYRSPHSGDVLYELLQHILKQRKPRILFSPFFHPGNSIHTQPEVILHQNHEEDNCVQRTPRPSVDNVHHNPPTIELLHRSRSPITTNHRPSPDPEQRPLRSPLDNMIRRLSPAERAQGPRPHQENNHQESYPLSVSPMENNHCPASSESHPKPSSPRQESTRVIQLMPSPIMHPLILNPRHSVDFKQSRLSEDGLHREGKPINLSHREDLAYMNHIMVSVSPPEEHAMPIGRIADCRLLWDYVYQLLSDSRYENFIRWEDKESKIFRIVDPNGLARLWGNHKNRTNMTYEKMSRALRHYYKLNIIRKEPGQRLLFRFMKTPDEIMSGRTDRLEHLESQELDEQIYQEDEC

Consider AAGGTA, for which the binding signal in the test with ERF was 1.05 fold enrichment (6-mer frequency, TF over GST control); in the test with ETV3L, 1.14 fold enrichment (6-mer frequency, TF over GST control); with ETS2 it was 1.11 fold enrichment (6-mer frequency, TF over GST control); with SPDEF, 1.16 fold enrichment (6-mer frequency, TF over GST control); with ETV7, 1.18 fold enrichment (6-mer frequency, TF over GST control); in the test with ELF5, 1.06 fold enrichment (6-mer frequency, TF over GST control). The binding signal was 1.09 fold enrichment (6-mer frequency, TF over GST control) with ETV3 and 1.19 fold enrichment (6-mer frequency, TF over GST control) with ETV6.
TGTCCT: the binding signal in the test with ERF was 1.5 fold enrichment (6-mer frequency, TF over GST control); with ETV3L it was 1.58 fold enrichment (6-mer frequency, TF over GST control); with ETS2, 1.47 fold enrichment (6-mer frequency, TF over GST control); with SPDEF it was 1.79 fold enrichment (6-mer frequency, TF over GST control); in the test with ETV7 it was 1.4 fold enrichment (6-mer frequency, TF over GST control); in the test with ELF5 it was 1.7 fold enrichment (6-mer frequency, TF over GST control). Moreover, the binding signal was 1.47 fold enrichment (6-mer frequency, TF over GST control) with ETV3 and 1.25 fold enrichment (6-mer frequency, TF over GST control) in the test with ETV6.
In the case of GCTGAA, the binding signal was 1.16 fold enrichment (6-mer frequency, TF over GST control) with ERF; 1.13 fold enrichment (6-mer frequency, TF over GST control) with ETV3L; 1.16 fold enrichment (6-mer frequency, TF over GST control) in the test with ETS2; 1.17 fold enrichment (6-mer frequency, TF over GST control) in the test with SPDEF; 1.08 fold enrichment (6-mer frequency, TF over GST control) with ETV7; 1 fold enrichment (6-mer frequency, TF over GST control) in the test with ELF5. Also, the binding signal was 1.1 fold enrichment (6-mer frequency, TF over GST control) in the test with ETV3 and 1.09 fold enrichment (6-mer frequency, TF over GST control) with ETV6.
In the case of ATAGTT, the binding signal was 1.23 fold enrichment (6-mer frequency, TF over GST control) with ERF; 1.27 fold enrichment (6-mer frequency, TF over GST control) in the test with ETV3L; 1.18 fold enrichment (6-mer frequency, TF over GST control) in the test with ETS2; 1.12 fold enrichment (6-mer frequency, TF over GST control) in the test with SPDEF; 1.19 fold enrichment (6-mer frequency, TF over GST control) in the test with ETV7; 1.12 fold enrichment (6-mer frequency, TF over GST control) with ELF5. In addition, the binding signal with ETV3 was 1.31 fold enrichment (6-mer frequency, TF over GST control); with ETV6, 1.21 fold enrichment (6-mer frequency, TF over GST control).
As for CCTCTT, the binding signal with ERF is 1.59 fold enrichment (6-mer frequency, TF over GST control); in the test with ETV3L, 1.71 fold enrichment (6-mer frequency, TF over GST control); with ETS2, 1.56 fold enrichment (6-mer frequency, TF over GST control); with SPDEF, 1.57 fold enrichment (6-mer frequency, TF over GST control); with ETV7, 1.51 fold enrichment (6-mer frequency, TF over GST control); with ELF5 it was 1.75 fold enrichment (6-mer frequency, TF over GST control). In addition, the binding signal with ETV3 was 1.67 fold enrichment (6-mer frequency, TF over GST control); with ETV6 it was 1.68 fold enrichment (6-mer frequency, TF over GST control).
In the case of CCTAAC, the binding signal in the test with ERF was 1.53 fold enrichment (6-mer frequency, TF over GST control); in the test with ETV3L it was 1.45 fold enrichment (6-mer frequency, TF over GST control); in the test with ETS2, 1.38 fold enrichment (6-mer frequency, TF over GST control); with SPDEF it was 1.41 fold enrichment (6-mer frequency, TF over GST control); with ETV7 it was 1.25 fold enrichment (6-mer frequency, TF over GST control); with ELF5, 1.39 fold enrichment (6-mer frequency, TF over GST control). The binding signal with ETV3 is 1.32 fold enrichment (6-mer frequency, TF over GST control); with ETV6, 1.3 fold enrichment (6-mer frequency, TF over GST control).
Consider CCTGCA, for which the binding signal in the test with ERF is 1.08 fold enrichment (6-mer frequency, TF over GST control); with ETV3L, 1.32 fold enrichment (6-mer frequency, TF over GST control); with ETS2, 1.26 fold enrichment (6-mer frequency, TF over GST control); with SPDEF it was 1.37 fold enrichment (6-mer frequency, TF over GST control); with ETV7, 1.24 fold enrichment (6-mer frequency, TF over GST control); with ELF5, 1.3 fold enrichment (6-mer frequency, TF over GST control). Besides, the binding signal with ETV3 was 1.22 fold enrichment (6-mer frequency, TF over GST control); with ETV6, 1.28 fold enrichment (6-mer frequency, TF over GST control).
For the sequence ATGGAC, the binding signal with ERF is 1.13 fold enrichment (6-mer frequency, TF over GST control); with ETV3L, 1.21 fold enrichment (6-mer frequency, TF over GST control); with ETS2, 1.24 fold enrichment (6-mer frequency, TF over GST control); in the test with SPDEF it was 1.17 fold enrichment (6-mer frequency, TF over GST control); in the test with ETV7, 1.02 fold enrichment (6-mer frequency, TF over GST control); in the test with ELF5, 1.13 fold enrichment (6-mer frequency, TF over GST control). Moreover, the binding signal was 1.2 fold enrichment (6-mer frequency, TF over GST control) with ETV3 and 1.2 fold enrichment (6-mer frequency, TF over GST control) with ETV6.
